# Assay results published in PubChem BioAssay AID624483 (NMMLSC, 2012).
# Among all 360,000 compounds or so, about 11,000 (3.1%) were called active. Not shown: some 2% with an inconclusive outcome. What follows is part of a selection rich in actives, with near analogues and random picks from the rest. Unmarked numbers belong to inactive results. Rule as the data show it: active = fluorescence intensity above about 16000; inconclusive = no clear call, values can overlap the other calls; inactive = below that.
# Test: compound fluorescence in toxin protease inhibitor counterscreen, primary screen, artefact control for toxin protease inhibitor project, biochemical, multiplex microsphere, HTS (AID 624483)
# Settings: compound autofluorescence counterscreen, microsphere flow cytometry; stronger effect = higher value
row,Structure (SMILES),fluorescence intensity
1,COC(=O)Nc1ccc(S(=O)(=O)N2CCN(CCN3C(=O)C4C5C=CC(C5)C4C3=O)CC2)cc1 (stereo unspecified),21300 (active)
2,O=C(/C=C/c1ccc(Cl)cc1)N1CCN(c2ccccc2[N+](=O)[O-])CC1,2480
3,O=C(COc1ccc(S(=O)(=O)Nc2cccc(C(F)(F)F)c2)cc1)N1CCOCC1,4570
4,O=C(NCc1cccnc1)c1cc(C2CCCN(C(=O)C3CCCCC3)C2)on1 (stereo unspecified),3680
5,CS(=O)(=O)N1CCCCC1c1cc(C(=O)NCc2ccccc2)no1 (stereo unspecified),2870
6,CCOC(=O)C1=CCC2C(=O)N(Cc3ccccc3)C(=O)C12 (stereo unspecified),4910
7,COc1ccccc1Nc1ncc(C(C)=O)c(C)n1,2840
8,CCCCc1nnc(NC(=O)CSc2nc(N)cc(=O)[nH]2)s1,4560
9,COc1ccc(C)cc1S(=O)(=O)N(CC(=O)Nc1cccc([N+](=O)[O-])c1)c1ccc(C)cc1,2390
10,COC(=O)c1ccc(C)c(NC(=O)Cn2c(C)csc2=O)c1,3770
11,CC(=O)NC(C)(C)C1CC=C(C)/C(=N\O)C1 (stereo unspecified),17100 (active)
12,CCn1c(CSc2ncccn2)nnc1SCC(=O)N1c2ccccc2CC1C (stereo unspecified),23500 (active)
13,COc1ccc(C)cc1S(=O)(=O)NC1CCCCC1,20200 (active)
14,C=CCn1c(SCc2c(C)noc2C)nc2sc3c(c2c1=O)CCC(C)C3 (stereo unspecified),2390
15,C=CCn1c(CNC(=O)c2ccco2)nnc1SCC(=O)c1ccc(OC)cc1,3770
16,CCOC(=O)C1=C(c2ccccc2)NC(=O)NC1c1cc(OC)c(OC)cc1OC (stereo unspecified),2970
17,O=C(COc1ccc2c(C(F)(F)F)cc(=O)oc2c1)Nc1ccc2c(c1)OCCO2,23100 (active)
18,Cc1cccc(C)c1NC(=O)CN1CCN(c2ccc(F)cc2)CC1,5760
19,CCCCNC(=O)C[C@@H]1C[C@@]2(C(=O)OCC)CCC=C2N(Cc2ccco2)C1=O,6060
20,COc1ccc(CCCc2nnc(SCc3nc4ccccc4c(=O)[nH]3)n2C)cc1,4610
21,COc1cccc(NC(=O)N2CCC(NC(=O)C(Cc3cccc(C)c3)NC(C)=O)CC2)c1 (stereo unspecified),3850
22,Cc1cc(C)c2nc(N(CCN(C)C)C(=O)/C=C/c3cccs3)sc2c1,4460
23,O=C(NCCc1ccccn1)c1cccnc1Oc1ccc(Cl)cc1,5560

row,Structure (SMILES),fluorescence intensity
1,Nc1nnnn1/N=C/c1cccs1,21800 (active)
2,CCc1nnc(NS(=O)(=O)c2ccc(NC(=S)NC(=O)c3cccs3)cc2)s1,3630
3,COc1ccc(-c2cc3c(c4c2ccn4C)C2CCC3C2)cn1 (stereo unspecified),2710
4,CCCNC(=O)c1cc(C2CCCCN2S(=O)(=O)c2cn(C)cn2)on1 (stereo unspecified),3300
5,CCOC(=O)C1CCN(C(=O)Nc2cccc(OC)c2)CC1,3130
6,CCNC(=O)NC(=O)C(C)OC(=O)c1cc(S(=O)(=O)N2CCCCCC2)ccc1OC (stereo unspecified),3480
7,COc1ccc(CCN(C(=O)COc2ccccc2)c2nc(-c3ccccc3)cs2)cc1OC,21300 (active)
8,CC(=NC1CCN(Cc2ccccc2)CC1)c1c(O)n(C)c(=O)n(C)c1=O,22500 (active)
9,COCc1cccc(-c2csc(C(O)c3ccc(F)cc3)n2)c1 (stereo unspecified),3440
10,CO/N=C/c1ccc(N2CCN(C(=O)c3cccc(Cl)c3)CC2)c([N+](=O)[O-])c1,22700 (active)
11,COc1ccc(OC)c(NC(=O)CC(Cc2ccccc2OC)C(=O)O)c1 (stereo unspecified),21100 (active)
12,Oc1ccc2nc(Cc3ccccc3)[nH]c2c1,4090
13,CCCCc1nc(SCC(=O)Nc2nnc(C(C)C)s2)n[nH]1,5330
14,Cc1ccc(S(=O)(=O)N2CCN(C(=O)Cc3sc(C)nc3-c3ccc(F)cc3)CC2)c(C)c1,5210
15,CCOc1ccc(NC(=O)CN(C)C(=O)CCSc2ccc(F)cc2)cc1OCC,3520
16,CCCOc1cc(C)c(S(=O)(=O)n2nnc3ccccc32)cc1C,16800 (active)
17,CCCN(CCC)C(=S)Nc1cc(C(=O)OC)ccc1C(=O)OC,2240
18,O=C(O)CCC(=O)N(Cc1cccs1)Cc1cccs1,9340
19,Cc1cccc(N)c1SC1CCCCC1O (stereo unspecified),2470
20,Cc1cc(OC(C)C(=O)NC2CC(C)(C)NC(C)(C)C2)c2c(C)cc(=O)oc2c1 (stereo unspecified),6440
21,COc1cccc(CN2C(=O)CCC2(C)C(=O)NC2CCCCCC2)c1 (stereo unspecified),21300 (active)
22,O=C(Nc1ccc(Cl)cc1)c1cc2nc(C3CC3)cc(C(F)(F)F)n2n1,11300
23,CC(C)CCNC(=O)CN(C(=O)Cn1nnc(-c2ccc(F)cc2)n1)C1CCCC1,7590

row,Structure (SMILES),fluorescence intensity
1,CCn1c(SCC(=O)c2ccc(Cl)s2)nnc1-c1cccs1,3490
2,Cc1ccc(S(=O)(=O)/N=S(\C)C(C)C)cc1 (stereo unspecified),2730
3,Cc1noc(NS(=O)(=O)c2ccc(N3CC(O)=C(c4ccccc4)C3=N)cc2)c1C,2440
4,COc1ccc(-c2cnc3c(c2)C(=O)N([C@H](C)CO)C[C@@H](C)[C@H](CN(C)Cc2ccccc2)O3)cc1,3700
5,O=C(Cc1coc2ccc3ccccc3c12)NCc1cccs1,1980
6,COc1ccc(-c2ccc(C(=O)NC(C)C)c3occc23)c(C)c1,3110
7,CCOC(=O)C1CCCN(C(=O)c2ccc(N(C)C)cc2)CC1 (stereo unspecified),2830
8,O=C(c1ccc2c(c1)OCO2)N1CCN(C(=O)c2ccco2)CC1,20500 (active)
9,CC(=O)Nc1ccc(NC(=O)CSCc2cnn(-c3ccccc3)c2-n2cccc2)cc1,21800 (active)
10,NC(Cc1ccc(F)cc1)c1csc(Nc2nncc3ccccc23)n1 (stereo unspecified),3900
11,O=C(CSc1nnc(-c2cccnc2)n1CCc1ccccc1)NCc1ccccc1,2870
12,COc1ccccc1CCNC(=O)c1c(C)nn(CC(C)C)c1Cl,4680
13,O=C(NCc1ccco1)C1CCCN(S(=O)(=O)c2cnc[nH]2)C1 (stereo unspecified),5600
14,COc1ccc(C2C(C#N)=C(N)Oc3n[nH]c(C)c32)cc1CN1CCN(c2ccc(F)cc2)CC1 (stereo unspecified),24200 (active)
15,c1ccc(CSc2nnc(-c3ccco3)c(-c3ccco3)n2)cc1,20900 (active)
16,CCOC(=O)[C@]12CCCC=C1N(Cc1ccc(Cl)cc1Cl)C(=O)[C@H](CC(=O)N1CCCCC1)C2,6000
17,CC(=O)Nc1cc(-c2cccc(CO)c2)cn2c(-c3cccc(C(F)(F)F)c3)cnc12,3820
18,CCN(C(=O)CSc1nnnn1-c1ccccc1OC)C1CCS(=O)(=O)C1 (stereo unspecified),5910
19,Cc1cc2c(c(=O)n1C)C(C(C)C)C(C#N)=C(N)O2 (stereo unspecified),3460
20,Cc1nc2c(OCc3ccc(Cl)cc3)cccn2c1N(C)Cc1cccs1,3830
21,COc1cccc(C(=O)NNC(=O)c2ccccc2Br)c1,16700 (active)
22,CCNC(=O)C1(C)CCCN(Cc2noc(-c3ccccc3OC)n2)C1 (stereo unspecified),3700
23,CC1(Cc2ccccc2C#N)C(=O)Nc2ccc(-c3ccc4[nH]ccc4c3)cc21 (stereo unspecified),3220

row,Structure (SMILES),fluorescence intensity
1,O=C(CCC(=O)OCc1ccc(Cl)cc1)Nc1ccccc1,2700
2,Cc1ccc([C@@H]2CC(=O)[C@@H]3CN(S(=O)(=O)c4ccc(C)cc4)[C@H](c4ccccc4F)C[C@@H]3N2S(=O)(=O)c2ccc(Cl)cc2)cc1,5790
3,Cc1cccc(/C(N)=N/OC(=O)c2ccccc2Cl)c1,2520
4,Cc1ccc(S(=O)(=O)N(CC(=O)N2CCc3ccccc3C2)c2cccc(Cl)c2)cc1,2460
5,Oc1ccc(CNc2ccccc2O)cc1,3590
6,COc1ccc(Br)cc1CN(C)C(=O)C1CC(=O)N(C2CCCC2)C1 (stereo unspecified),3870
7,CCOC(=O)[C@]12CCC=C1N(Cc1ccccc1)C(=O)[C@H](CC(=O)N1CCCC1)C2,5780
8,CCOC(=O)C1CCN(C(=O)/C=C/c2cc(OC)c(OC)c(OC)c2)CC1,2640
9,Cc1cc(OCC(=O)N2CCN(c3ncccn3)CC2)ccc1Cl,4880
10,O=C(NC1CCCC1)C1c2ccccc2OCC(=O)N1CC(F)(F)F (stereo unspecified),6700
11,O=C(CC1Nc2ccccc2NC1=O)Nc1ccccc1 (stereo unspecified),3710
12,CC1CCCC(NC(=O)c2cccc(N3CCCC3=O)c2)C1C (stereo unspecified),2560
13,CCCCC(CC)C(=O)Nc1ccc(Cl)cn1 (stereo unspecified),21400 (active)
14,CCN(CC)c1ccc(NC(=O)CCc2nnc3ccc(N4CCCCC4)nn23)c(C)c1,4470
15,Cc1ccc(NC(=O)C2CCN(S(=O)(=O)c3ccc4c(c3)NC(=O)CO4)CC2)cc1C,6240
16,CC(=O)Nc1cc(-c2ccc(N3CCN(C)CC3)cc2)cn2c(-c3ccc(F)cc3)cnc12,3850
17,CCOCCCN(C(=O)Cn1nnc(-c2ccc(OC)c(OC)c2)n1)C(CC)C(=O)NC1CCCC1 (stereo unspecified),3360
18,CCc1ccc(C(=O)COC(=O)c2ccco2)cc1,5070
19,CCSc1nc(-c2ccc(OC)cc2)cc(-c2ccc(OC)cc2)c1C#N,9530
20,COc1ccccc1C1=CC(=O)CCC1,3790
21,CCN(C(=O)COc1cccnc1[N+](=O)[O-])C1CCS(=O)(=O)C1 (stereo unspecified),2480
22,COC(=O)CCCCC1=CCC2C(=O)C=C(O)C2C1 (stereo unspecified),6010
